Assay results reported in PubChem BioAssay (NCATS).
Inconclusive results are not listed. The source made the active and inactive calls. The call rests on the fitted dose curve; in most records, active means well fitted cell-killing curve with a large enough effect; inconclusive means small, poorly fitted or top-dose-only effect, or effect the other way; inactive means flat fitted curve, though single readings scatter.

What was measured:
Assay in all cases: Primary qHTS to identify gynecologic anti-cancer compounds using libraries of approved drugs and bioactive compounds (AID 1345084); further: nearly all actives have a fitted effect of over 55% in size
Conditions in all cases: Gynecologic cancer cell panel viability, ATPlite luminescence, 48 h; series mostly up to 57.5 µM
OV90 = test system: OV90
Method in brief: (§1)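 ATP-based viability (ATPlite), 1,000 cells/well, 16 h pre-incubation, 48 h compound at 37 C, 5% CO2, 15 min RT before read.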

PA-1 = test system: PA-1
Method in brief: as §1

SKOV3 = test system: SKOV3
Method in brief: as §1

Tov-21-G = test system: Tov-21-G
Method in brief: as §1

Tov112D = test system: Tov112D
Method in brief: as §1
On the % scale 0 is the no-effect control and ±100 the full control effect.

O=C(O)CCc1cccc(O)c1O[C@@H]1O[C@H](CO)[C@@H](O)[C@H](O)[C@H]1O
inactive: Potency (OV90) | Potency (PA-1) | Potency (SKOV3) | Potency (Tov-21-G) | Potency (Tov112D)

Cc1nc2cc(-c3cc(F)cc(C#N)c3)ccc2s1
inactive: Potency (OV90) | Potency (PA-1) | Potency (SKOV3) | Potency (Tov-21-G) | Potency (Tov112D)

CC(C)=CCC[C@](C)(O[C@@H]1O[C@H](CO)[C@@H](O)[C@H](O)[C@H]1O)[C@H]1CC[C@]2(C)[C@@H]1[C@H](O)CC1[C@@]3(C)CC[C@H](O)C(C)(C)C3[C@@H](O[C@@H]3O[C@H](CO)[C@@H](O)[C@H](O)[C@H]3O[C@@H]3O[C@@H](C)[C@H](O)[C@@H](O)[C@H]3O)C[C@]12C (stereo not given in full)
inactive: activity change, negative = cytotoxicity (OV90) -3.64% [at 11.6 µM] | activity change, negative = cytotoxicity (PA-1) 24.4% [at 11.6 µM] | activity change, negative = cytotoxicity (SKOV3) 18.8% [at 11.6 µM] | activity change, negative = cytotoxicity (Tov-21-G) -0.988% [at 11.6 µM] | activity change, negative = cytotoxicity (Tov112D) 2.74% [at 11.6 µM]

COC(=O)C1(O)C(OC(C)=O)CCC2C3(CC(c4ccoc4)OC3=O)C(C)=CCC21C(=O)OC (stereo not given)
inactive: Potency (OV90) | Potency (PA-1) | Potency (SKOV3) | Potency (Tov-21-G) | Potency (Tov112D)

CCCO[C@@H]1O[C@H](CO)[C@@H](O)[C@H](O)[C@H]1O[C@@H]1OC[C@@H](O)[C@H](O)[C@H]1O
inactive: Potency (OV90) | Potency (PA-1) | Potency (SKOV3) | Potency (Tov-21-G) | Potency (Tov112D)

OC[C@@]1(O)CO[C@H](OC[C@H]2O[C@@H](OC(CCCCc3ccc(O)cc3)CCc3ccc(O)cc3)[C@H](O)[C@@H](O)[C@@H]2O)[C@@H]1O (stereo not given in full)
inactive: Potency (OV90) | Potency (PA-1) | Potency (SKOV3) | Potency (Tov-21-G) | Potency (Tov112D)

Cc1ccccc1N1CCN(S(=O)(=O)C[C@]23CC[C@H](C[C@@H]2NC(=O)[C@@H](N)CCS(C)(=O)=O)C3(C)C)CC1
inactive: Potency (OV90) | Potency (PA-1) | Potency (SKOV3) | Potency (Tov-21-G) | Potency (Tov112D)

COc1ccc(/C=C/C(=O)O[C@@H]2[C@@H](O[C@@H]3O[C@H](CO)[C@@H](O)[C@H](O)[C@H]3O)[C@@H](O)[C@H](O[C@H]3C4C=CO[C@@H](O[C@@H]5O[C@H](CO)[C@@H](O)[C@H](O)[C@H]5O)C4[C@@]4(CO)O[C@@H]34)O[C@H]2C)cc1 (stereo not given in full)
inactive: activity change, negative = cytotoxicity (OV90) 9.16% [at 11.6 µM] | activity change, negative = cytotoxicity (PA-1) -1.37% [at 11.6 µM] | activity change, negative = cytotoxicity (SKOV3) 1.14% [at 11.6 µM] | activity change, negative = cytotoxicity (Tov-21-G) 4.96% [at 11.6 µM] | activity change, negative = cytotoxicity (Tov112D) 0.569% [at 11.6 µM]

O=C(O)CC1(O)C(=O)Nc2ccccc21 (stereo not given)
inactive: Potency (OV90) | Potency (PA-1) | Potency (SKOV3) | Potency (Tov-21-G) | Potency (Tov112D)

C=CC(C)(O)CC/C=C(\C)C(=O)O[C@@H]1[C@@H](O)[C@H](OC(C)(C=C)CC/C=C(\C)C(=O)O)O[C@H](CO)[C@H]1OC(=O)/C(C)=C/CCC(C)(O)C=C (stereo not given in full)
inactive: Potency (OV90) | Potency (PA-1) | Potency (SKOV3) | Potency (Tov-21-G) | Potency (Tov112D)

C[C@@]1(C(=O)O)CCC[C@@]2(C)C3=CC[C@H]4C[C@@]3(CC[C@H]12)CC4(O)CO (stereo not given in full)
inactive: Potency (OV90) | Potency (PA-1) | Potency (SKOV3) | Potency (Tov-21-G) | Potency (Tov112D)

CN1C(=O)N(c2cc(Cl)cc(Cl)c2)C(=O)[C@@]1(C)Cc1ccc(Br)cc1
inactive: Potency (OV90) | Potency (PA-1) | Potency (SKOV3) | Potency (Tov-21-G) | Potency (Tov112D)

CC1(C(=O)O)CC[C@]2(C(=O)OC3OC(CO)C(O)C(O)C3O)CC[C@]3(C)C(=CCC4[C@@]5(C)CC[C@H](OC6OCC(O)C(O)C6OC6OC(CO)C(O)C(O)C6O)C(C)(C)C5CC[C@]43C)C2C1 (stereo not given in full)
inactive: activity change, negative = cytotoxicity (OV90) -0.207% [at 11.6 µM] | activity change, negative = cytotoxicity (PA-1) -1.65% [at 11.6 µM] | activity change, negative = cytotoxicity (SKOV3) -6.88% [at 11.6 µM] | activity change, negative = cytotoxicity (Tov-21-G) 15.1% [at 11.6 µM] | activity change, negative = cytotoxicity (Tov112D) -1.55% [at 11.6 µM]

Cc1noc2c1-c1ccccc1C(c1ccc(Cl)cc1)=N[C@H]2CC(N)=O
inactive: Potency (OV90) | Potency (PA-1) | Potency (SKOV3) | Potency (Tov-21-G) | Potency (Tov112D)

O=C(c1ccc(Cl)c([N+](=O)[O-])c1)N1CCN(c2ccccc2F)CC1
inactive: Potency (OV90) | Potency (PA-1) | Potency (SKOV3) | Potency (Tov-21-G) | Potency (Tov112D)

CCC(=O)OCC(=O)[C@@]1(OC(=O)CC)[C@@H](C)C[C@H]2[C@@H]3CCC4=CC(=O)C=C[C@]4(C)[C@@]3(F)[C@@H](O)C[C@@]21C
inactive: Potency (OV90) | Potency (PA-1) | Potency (SKOV3) | Potency (Tov-21-G) | Potency (Tov112D)

COc1cc([C@@H](O[C@@H]2O[C@H](CO)[C@@H](O)[C@H](O)[C@H]2O)[C@@H]2CO[C@H](c3ccc(O)c(OC)c3)[C@H]2CO)ccc1O
inactive: Potency (OV90) | Potency (PA-1) | Potency (SKOV3) | Potency (Tov-21-G) | Potency (Tov112D)

Cc1nc(-c2cccnc2)sc1C(=O)Nc1ccccc1-c1cn2c(CN3CCOCC3)csc2n1
inactive: Potency (OV90) | Potency (PA-1) | Potency (SKOV3) | Potency (Tov-21-G) | Potency (Tov112D)

COC(=O)C1=COC(O[C@@H]2O[C@H](CO)[C@@H](O)[C@H](O)[C@H]2O)/C(=C\COC(=O)/C=C/c2ccccc2)C1CC(=O)OCCc1ccc(O)cc1 (stereo not given in full)
inactive: Potency (OV90) | Potency (PA-1) | Potency (SKOV3) | Potency (Tov-21-G) | Potency (Tov112D)
